# Source: PubChem BioAssay AID504834 (National Center for Advancing Translational Sciences (NCATS), 2011)
# About 22,000 (6.9%) of roughly 320,000 compounds were called active. Another 27% or so got no clear call; they are omitted. Calls come from the whole dose curve; as a rule, active = well fitted inhibition curve with a large enough effect; inconclusive = small, poorly fitted or top-dose-only effect, or another doubt; inactive = no such curve, though single readings can be large or run the other way. What follows is part of a selection rich in actives, with near analogues and random picks from the rest.
# Test: Primary qHTS for delayed death inhibitors of the malarial parasite plastid, 96 hour incubation
# Conditions: P. falciparum luciferase reporter growth; series mostly up to 28.7 µM; activity change, negative = inhibition: at the top concentration
# Summary of the method: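 Two parasite generations (96 h, 37 C, 5% CO2) of compound exposure in infected erythrocytes (0.05% parasitemia, 2% hematocrit). Luciferase-reporter P. falciparum; decreased luminescence indicates inhibited growth, aimed at apicoplast-acting delayed death.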
# % is set by controls: 0 for no effect and ±100 for the full control effect; potency is the fitted concentration of half-maximal effect.
SMILES,"activity change, negative = inhibition",Potency
COc1ccc(CCNC(=O)NS(=O)(=O)c2ccc(C)cc2)cc1OC,15.1% (inactive),
Cn1c(O)c(C=Nc2ccc3c(c2)CCC3)c(=O)n(C)c1=O,-0.84% (inactive),
COc1ccc(-c2onc3ccc(C(C)=O)cc23)cc1,25.1% (inactive),
N#Cc1cccc(NC(=O)C2CCCN(C(=O)c3ccc(Cl)cc3)C2)c1 (stereo not drawn),,9.28 µM (active)
Cc1oc2cc(Br)c(O)c(Br)c2c1C(=O)c1ccccc1,14.3% (inactive),
COC(OC)c1ccnc(SCc2ccccc2Cl)n1,4.36% (inactive),
CCOC(=O)c1c(C)[nH]c(C(=O)NCCN2CCOCC2)c1C,7.52% (inactive),
O=C1CCCN1C(=O)COc1ccc([N+](=O)[O-])cc1,-14.5% (inactive),
CNC(=O)c1sc(Nc2ccc(OCc3ccccc3)cc2)nc1C,1.4% (inactive),
C=CCn1c(=O)c(C(=O)Nc2ncccc2O)c(O)c2ccccc21,-8.16% (inactive),
CCOC(=O)C1CCN(C(=O)CSc2cc(=O)n(C)c3ccccc23)CC1,,2.33 µM (active)
CC1=NN(c2cccc(Cl)c2)C(=O)C12CC(C)=C(C)CS2 (stereo not drawn),,3.7 µM (active)
COc1ccc(-c2nnc(SCC(=O)Nc3cccnc3Cl)n2C)cc1,-2.25% (inactive),
CN(C)CCCN1C(=O)CSC1c1ccc([N+](=O)[O-])cc1 (stereo not drawn),23.9% (inactive),
Cc1cc(Cl)nc(NC(=O)Nc2cccc(Cl)c2)n1,26.6% (inactive),
Cc1nc2c(C(=O)NCc3ccc4c(c3)OCO4)c[nH]n2c(=O)c1Cc1ccccc1F,69.3% (inactive),
O=C(CCNC(=O)c1ccc(Br)cc1)NCCCc1ccccc1,20.7% (inactive),
CCCCn1c(SCC(=O)N2CCC(C(=O)OCC)CC2)nc2cc(S(N)(=O)=O)ccc21,,13.1 µM (active)
O=C(Nc1ccccc1[N+](=O)[O-])C1C(c2ccccc2)=C1c1ccccc1,,13.1 µM (active)
Cc1ccc(NS(=O)(=O)c2cc3c(cc2C)NC(=O)CO3)cc1,18.2% (inactive),
CCOC1CCCCC1NS(=O)(=O)c1ccc(Cl)cc1 (stereo not drawn),,9.28 µM (active)
COc1ccc(C(=O)NNS(=O)(=O)c2ccc(C)cc2)cc1,14.6% (inactive),

SMILES,"activity change, negative = inhibition",Potency
Cc1cc(NC(=O)CCC(=O)N(Cc2ccccc2)C(C(=O)NC2CCCC2)c2ccc(C)o2)no1 (stereo not drawn),-28.2% (inactive),
Cn1nc(-c2ccccc2)c(CO)c1Sc1ccccc1,1.86% (inactive),
O=C(c1cccc(C(=O)N2CCN(c3ccc(F)cc3)CC2)c1)N1CCN(c2ccc(F)cc2)CC1,,9.28 µM (active)
CC(=O)OC(COc1ccc(F)cc1)Cn1cnc2ccccc21 (stereo not drawn),-11.5% (inactive),
CC(C)=C1SC(N2CCN(c3ccc(C)c(Cl)c3)CC2)=NC1=O,0.284% (inactive),
CN(Cc1ccc(F)cc1)C(=O)COc1ccc2ccccc2c1,20.5% (inactive),
COc1ccc(CCNC(=O)CCn2c(=O)oc3ccccc32)cc1OC,-20.2% (inactive),
Cc1ccsc1C(=O)OCC(=O)Nc1cccc(F)c1,133% (inactive),
CCc1nn(CCCC(=O)Nc2ccc(C)cc2C)c(=O)c2cc3occc3n12,18.3% (inactive),
CC(=O)c1c(C)[nH]c(C(=O)COC(=O)CCOc2ccc(C)cc2)c1C,-9.72% (inactive),
COc1ccc2c(c1)C(C)=CC(C)(C)N2C(=O)Nc1ccccc1,,10.4 µM (active)
COc1ccc(-n2c(=S)[nH]c3sc4c(c3c2=O)CCc2ccccc2-4)cc1,-104% (inactive),
O=C(CN1CCCCC1)Nc1ccc(Br)cc1C(=O)c1ccccc1Cl,,1.85 µM (active)
O=C(O)C1CC=CCC1C(=O)Nc1ccccc1C(=O)N1CCN(c2ccccc2)CC1 (stereo not drawn),-3.07% (inactive),
Cc1ccc2nc(SCC(=O)N3CC(C)OC(C)C3)nc(=O)n2c1 (stereo not drawn),6.36% (inactive),
CC12CCC(C(=O)N(c3cccc(Cl)c3)C1=O)C2(C)C (stereo not drawn),86.3% (inactive),
COc1ccc(S(=O)(=O)NC(C)C(=O)NCc2ccncc2)cc1Cl (stereo not drawn),-22.5% (inactive),
O=S(=O)(c1ccc(Cl)s1)N1CCC2(CC1)OCCO2,-6% (inactive),
Cc1cccc(C(=O)OC(C)CN2CCN(C)CC2)c1 (stereo not drawn),46.6% (inactive),
COc1ccc(CCNC(=O)CS(=O)(=O)Cc2nc(-c3ccc(C)cc3)oc2C)cc1OC,4.87% (inactive),
O=C(COc1ccccc1[N+](=O)[O-])N/N=C/c1ccc[nH]1,31.6% (inactive),
O=C(O)C1C2C=CC(C2)C1C(=O)NCc1ccccc1 (stereo not drawn),72.4% (inactive),

SMILES,"activity change, negative = inhibition",Potency
CC(=O)N1N=C(c2ccncc2)OC1(Cc1ccccc1)Cc1ccccc1,,11.7 µM (active)
Cc1cc(C)nc(SCC(=O)c2ccc(Cl)cc2)n1,-20.9% (inactive),
COCCCNC(=O)C1CC(=O)N(c2ccc(C)cc2)C1 (stereo not drawn),,11.7 µM (active)
CC(C)[C@@H](C(=O)O)N(Cc1cccc(CN([C@H](C(=O)O)C(C)C)S(C)(=O)=O)c1)S(C)(=O)=O,-22.1% (inactive),
CCc1cc(=O)oc2c(C)c(OCC(=O)NCCN3CCOCC3)ccc12,12% (inactive),
Cc1cnc(NC(=O)c2ccc(Cl)nc2)s1,-12.9% (inactive),
Cc1cc(NC(=O)CCC(=O)N(CC(=O)NC2CCCC2)c2ccc(F)cc2)no1,40.9% (inactive),
CCOc1ccc(-n2c(SCC(=O)OC)nc3sc4c(c3c2=O)CCN(C)C4)cc1,,0.828 µM (active)
COc1cccc(CNC(=O)C2CC(=O)N(C3CCCCCCC3)C2)c1 (stereo not drawn),14.6% (inactive),
CCc1ccc(-c2nn(-c3ccccc3)cc2CSC(=N)N)cc1,33.9% (inactive),
CN(C)C(=O)Oc1ccc(NC(=O)N2CCOCC2)cc1,,3.29 µM (active)
O=C(Cc1ccccc1)N1CCN(C2CCCCCC2)CC1,203% (inactive),
O=C(N/N=C/c1cccc(Br)c1)c1ccc(N2CCCC2=O)cc1,11.4% (inactive),
COc1ccc(C(=O)NCCCN2CCOCC2)cc1Br,-0.71% (inactive),
O=C(Nc1nnc(-c2ccc(F)cc2)s1)c1c(F)cccc1Cl,15.7% (inactive),
NC1=NC[C@@H](Cc2ccc(O)cc2)N1CC1CCCCC1,,2.33 µM (active)
CCCc1cc(=O)[nH]c2nnc(SCC(=O)Nc3nnc(SCC)s3)n12,14.6% (inactive),
Cc1ccccc1OCC(=O)NNC(=O)c1cc(S(=O)(=O)N(C)C)ccc1N1CCCC1,4.87% (inactive),
COc1ccccc1C(=O)NCCn1cc(SCC(=O)NCc2ccco2)c2ccccc21,61.9% (inactive),
CCCSc1nc2sc3c(c2c(=O)n1-c1ccc(OC)cc1)CCN(C)C3,,4.65 µM (active)
CCOC(=O)CN1CCC(c2ccccc2)CC1,-21.3% (inactive),
COC(=O)C1=C(c2cccc(OCc3ccccc3)c2)C[C@@H]2CC[C@H]1N2C(=O)NNCc1ccccc1,,10.4 µM (active)

SMILES,"activity change, negative = inhibition",Potency
O=C(COC(=O)c1cnccn1)Nc1ccc(Cl)cc1C(F)(F)F,5.52% (inactive),
O=C(NCCN1CCOCC1)c1ccc(/C=C2\Sc3ccccc3N(Cc3ccc(F)cc3)C2=O)cc1,-13.1% (inactive),
Cc1ccccc1Nc1nc(-c2cccnc2)cs1,-7.11% (inactive),
O=C(CNCc1cccs1)Nc1cc(S(=O)(=O)N2CCCC2)ccc1Cl,-2.83% (inactive),
CCOc1ccc(NC(=O)CN(C)C(=O)Cn2c(=O)cnc3ccccc32)cc1OCC,36.6% (inactive),
Cc1c([N+](=O)[O-])c(N)nn1C,70.1% (inactive),
S=C(Nc1ccc(Br)cc1)NC1CCN(Cc2ccccc2)CC1,-20.3% (inactive),
Cc1cnc(NC(=O)CSc2nnc(C)s2)s1,-15.1% (inactive),
COc1ccc(S(=O)(=O)N2CCC(C(=O)N3CCc4ccccc4C3)CC2)cc1OC,,8.28 µM (active)
O=C(Nc1cccnc1)c1cccc(S(=O)(=O)N2CCCC2)c1,22.3% (inactive),
C=CCN1C(=O)C(O)(CC(=O)c2ccccn2)c2ccccc21 (stereo not drawn),-40.1% (inactive),
Fc1ccccc1C(c1nnnn1Cc1ccc2c(c1)OCO2)N1CCN(Cc2ccccc2)CC1 (stereo not drawn),,1.85 µM (active)
Cc1ccc(NC(=O)COc2ccc(/C=C3/NC(=O)NC3=O)cc2)cc1,65.7% (inactive),
COc1ccc(Nc2nnc(C)c3ccccc23)cc1,2.93% (inactive),
COc1ccc(C(=O)N2CCCC(C(=O)c3ccccc3OC)C2)cc1OC (stereo not drawn),-26.1% (inactive),
COc1ccc(NC(=O)c2cn(-c3ccccc3)nc2SC)cc1,32.2% (inactive),
Cc1ccc(/C=C/C(=O)OCC(=O)Nc2cccnc2Cl)cc1,28.3% (inactive),
CC[N+](CC)(CC)CCCCCCCCCC[N+](CC)(CC)CC,,0.37 µM (active)
Cc1ccc2c(=O)cc(C(=O)NCCc3ccc(S(N)(=O)=O)cc3)oc2c1C,22.4% (inactive),
C=CCC1=C/C(=C\c2c(N)n3nc(CC(=O)N4CCOCC4)sc3nc2=O)C=C(OC)C1=O,-14.7% (inactive),
CCn1c(SCC(=O)NNC(=O)c2ccc(OC)cc2)nnc1C(C)C,-16.7% (inactive),
CCCCNC(=O)C1CCC(=O)N1CCc1ccccc1 (stereo not drawn),14.2% (inactive),

SMILES,"activity change, negative = inhibition",Potency
O=C(CCNC(=O)C1CCN(S(=O)(=O)c2ccccc2)CC1)NC1CC1,41.2% (inactive),
CCOC(=O)c1oc2ccccc2c1NC(=O)c1cccs1,13.6% (inactive),
Cc1c(C(=O)N2CCOCC2)[nH]c2ccc(OCc3ccccc3)cc12,17.7% (inactive),
Cc1cc(C)n(CCC(=O)N2CCN(S(=O)(=O)c3ccc(C)c(C)c3)CC2)n1,-4.33% (inactive),
CSC(=S)N/N=C/c1c[nH]c2ccccc12,18.9% (inactive),
Nc1c(Cl)cc(S(N)(=O)=O)cc1S(N)(=O)=O,38.3% (inactive),
O=C(NCCN1CCOCC1)c1cc(Sc2cccc(Cl)c2)nc2ccccc12,,5.22 µM (active)
CC(C)Cc1nnc(NC(=O)CCC(=O)Nc2ccc3cn[nH]c3c2)s1,107% (inactive),
Cc1nc(N2CCOCC2)c2c(C)c(C(=O)Nc3ccc(C(F)(F)F)cc3)sc2n1,-2.97% (inactive),
O=C(CCN1C(=O)C2CCCCC2C1=O)Nc1ccc(OC(F)F)cc1 (stereo not drawn),5.43% (inactive),
CC(Oc1ccc(F)cc1)C(=O)N1CCN(c2ncccn2)CC1 (stereo not drawn),7.12% (inactive),
CC(OC(=O)/C=C/c1ccccc1)C(=O)Nc1ccc(C(N)=O)cc1 (stereo not drawn),-9.65% (inactive),
COCc1c(C(=O)N/N=C\c2cccnc2)nnn1-c1nonc1N,-18.9% (inactive),
Cc1ccc(N(CC(=O)NCC2CCCO2)C(=O)CNS(=O)(=O)c2ccc(Cl)cc2)cc1 (stereo not drawn),-13.8% (inactive),
c1ccc(C2CCC(N3CCC(N4CCCCC4)CC3)CC2)cc1 (stereo not drawn),,2.62 µM (active)
CC(=O)c1nn(-c2cccc(Br)c2)cc1C(=O)c1cccc2ccccc12,,6.57 µM (active)
CN1C2CCC1CC(NC(=O)c1ccc([N+](=O)[O-])cc1)C2 (stereo not drawn),24.1% (inactive),
CCc1ccc(OCC(=O)OC(C)C(=O)NC2CC2)cc1 (stereo not drawn),0.306% (inactive),
O=S(=O)(NCCc1ccccc1)c1ccccc1,38.7% (inactive),
Cc1cc(C(=O)NC2CC(C)(C)Cc3c2cnn3-c2ccccc2)n[nH]1 (stereo not drawn),-4.15% (inactive),
